# PubChem BioAssay AID1159580 (chemical genetic matrix, 2015)
# Screen size: about 5,500 compounds; about 2,000 (36%) were called active. About 18% were inconclusive and are not listed. This is one part of the list. Unmarked numbers belong to inactive results. Rule as the data show it: active = normalized growth mostly below about 0.91 (no sharp cut-off); inconclusive = no clear call, values can overlap the other calls; inactive = mostly above about 0.92.
# Test: chemical genetic growth profiling, strain panel (AID 1159580);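 also: tested at 20 µM; growth read once vehicle control cultures reached saturation at 30 °C; 1 = growth at the plate median or of vehicle wells; lower values mean less growth of the strain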
# Settings: S. cerevisiae deletion strains, growth OD
smiles,measurement,setting,value
CC(=O)Nc1c(C)c(C)c(C)c(C)c1NC(C)=O,normalized growth,"locus YAL013W, strain DEP1, hits give low values",1.01
same,normalized growth,"locus YBR229C, strain ROT2, hits give low values",1.01
same,normalized growth,"locus YDL101C, strain DUN1, hits give low values",1
same,normalized growth,"locus YDL134C, strain PPH21, hits give low values",1
same,normalized growth,"locus YDR150W, strain NUM1, hits give low values",0.989
same,normalized growth,"locus YEL061C, strain CIN8, hits give low values",1.02
same,normalized growth,"locus YGR078C, strain PAC10, hits give low values",0.994
same,normalized growth,"locus YHR030C, strain SLT2, hits give low values",1.14
same,normalized growth,"locus YHR087W, strain rtc3, hits give low values",0.997
same,normalized growth,"locus YJR043C, strain POL32, hits give low values",1.01
same,normalized growth,"locus YJR075W, strain HOC1, hits give low values",0.988
same,normalized growth,"locus YLR039C, strain RIC1, hits give low values",1.04
same,normalized growth,"locus YLR058C, strain SHM2 (second series), hits give low values",1.02
same,normalized growth,"locus YLR085C, strain ARP6, hits give low values",1.07
same,normalized growth,"locus YLR262C, strain YPT6, hits give low values",1.02
same,normalized growth,"locus YML094W, strain GIM5, hits give low values",1.04
same,normalized growth,"locus YMR219W, strain ESC1, hits give low values",1.02
same,normalized growth,"locus YMR263W, strain SAP30, hits give low values",1.01
same,normalized growth,"locus YNL153C, strain GIM3, hits give low values",0.995
same,normalized growth,"locus YNL298W, strain CLA4 (second series), hits give low values",1.06
same,normalized growth,"locus YNL322C, strain KRE1, hits give low values",1.01
same,normalized growth,"locus YNR030W, strain Alg12, hits give low values",1.03
same,normalized growth,"locus YPL055C, strain LGE1, hits give low values",1.03
same,normalized growth,"locus YPL241C, strain CIN2, hits give low values",1.15 [resistant] (active)
same,normalized growth,"locus YPR135W, strain CTF4, hits give low values",1.09
